We go through one sequence from article PMC7862700, “An all-to-all approach to the identification of sequence-specific readers for epigenetic DNA modifications on cytosine”.

Common to all, as to experiment: DAPPL (digital affinity profiling via proximity ligation, sequencing); 10 mM Tris-HCl pH 7.5, 50 mM NaCl, 1 mM DTT, 4% glycerol, room temperature, 30 min; GST-TFs on glutathione beads, 16-mer random dsDNA library, 0.1% formaldehyde crosslink after washing; high values mean tight binding
For one test, the target named is T1, FEV (Homo sapiens, UniProt Q99581 1-238).
T1 sequence: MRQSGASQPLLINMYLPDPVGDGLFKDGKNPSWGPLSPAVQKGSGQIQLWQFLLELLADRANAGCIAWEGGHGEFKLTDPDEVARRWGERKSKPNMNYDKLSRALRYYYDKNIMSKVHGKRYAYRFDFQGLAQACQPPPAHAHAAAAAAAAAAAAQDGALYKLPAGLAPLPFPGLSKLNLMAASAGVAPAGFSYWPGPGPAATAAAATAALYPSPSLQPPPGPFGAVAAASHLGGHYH
The following applies: protein: recombinant; tags: N-terminal GST; dsDNA, one strand shown. The essentials:
(§1)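 Binding signal is each hexamer's read frequency for a factor divided by its frequency in the tag-only sample. The factors were GST-fused human transcription factors from yeast, captured on glutathione beads, DNA-barcoded and pooled with that sample. Pools were incubated with 200 nmole of a random double-stranded 16-mer DNA library in Tris/NaCl/DTT/glycerol buffer at room temperature for 30 min, then washed, crosslinked with 0.1% formaldehyde, proximity-ligated with BsaI/T4 ligase (1 h, 37 °C), PCR-amplified and sequenced on an Illumina NextSeq500.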

In the next test the target is ETV5 (Homo sapiens, UniProt P41161 1-510). The following applies: protein: recombinant; tags: N-terminal GST; dsDNA, one strand shown. The essentials:
as §1

A further test has as its target HSF1 (Homo sapiens, UniProt Q00613 1-529). The following applies: protein: recombinant; tags: N-terminal GST; chain copies: 3; dsDNA, one strand shown. The essentials:
as §1

A further test concerns the target T2, SPIC (Homo sapiens, UniProt Q8N5J4 1-248).
T2 sequence: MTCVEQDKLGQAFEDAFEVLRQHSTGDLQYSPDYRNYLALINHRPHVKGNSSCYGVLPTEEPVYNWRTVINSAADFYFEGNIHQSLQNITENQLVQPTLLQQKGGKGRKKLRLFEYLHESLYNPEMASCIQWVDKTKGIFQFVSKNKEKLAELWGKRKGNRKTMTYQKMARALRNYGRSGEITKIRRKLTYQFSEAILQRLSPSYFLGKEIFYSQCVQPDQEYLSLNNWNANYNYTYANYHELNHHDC
The following applies: protein: recombinant; tags: N-terminal GST; dsDNA, one strand shown. The essentials: as §1

In the next test the target is ELF4 (Homo sapiens, UniProt Q99607 1-663). The following applies: protein: recombinant; tags: N-terminal GST; dsDNA, one strand shown. The essentials:
as §1

A further test has as its target T3, ELK4 (Homo sapiens, UniProt P28324-2 1-405).
T3 sequence: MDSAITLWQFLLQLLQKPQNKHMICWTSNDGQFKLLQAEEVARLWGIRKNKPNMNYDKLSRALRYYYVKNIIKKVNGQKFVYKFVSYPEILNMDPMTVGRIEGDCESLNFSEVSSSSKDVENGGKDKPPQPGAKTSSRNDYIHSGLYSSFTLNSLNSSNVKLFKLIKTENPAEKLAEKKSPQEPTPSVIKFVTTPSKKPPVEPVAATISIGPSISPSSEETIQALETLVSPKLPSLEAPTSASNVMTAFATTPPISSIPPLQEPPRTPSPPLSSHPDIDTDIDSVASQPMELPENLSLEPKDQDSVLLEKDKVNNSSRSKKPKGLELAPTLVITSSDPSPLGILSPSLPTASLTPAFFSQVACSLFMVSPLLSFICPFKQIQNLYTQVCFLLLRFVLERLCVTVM
The following applies: protein: recombinant; tags: N-terminal GST; dsDNA, one strand shown. The procedure, abridged:
as §1

The target in another test is T4, ETV2 (Homo sapiens, UniProt O00321 1-342).
T4 sequence: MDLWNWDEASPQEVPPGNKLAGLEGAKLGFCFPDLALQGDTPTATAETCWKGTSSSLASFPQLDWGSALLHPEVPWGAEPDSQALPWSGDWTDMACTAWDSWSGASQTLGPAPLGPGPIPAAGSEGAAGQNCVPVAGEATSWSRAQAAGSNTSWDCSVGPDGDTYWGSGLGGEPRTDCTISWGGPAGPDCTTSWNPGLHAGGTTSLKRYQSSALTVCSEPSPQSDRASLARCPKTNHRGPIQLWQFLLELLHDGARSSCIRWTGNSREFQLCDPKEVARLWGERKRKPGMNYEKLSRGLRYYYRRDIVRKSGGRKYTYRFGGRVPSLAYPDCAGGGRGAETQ
The following applies: protein: recombinant; tags: N-terminal GST; dsDNA, one strand shown. The procedure, abridged: as §1

A further test deals with T5, ELF3 (Homo sapiens, UniProt P78545 1-371).
T5 sequence: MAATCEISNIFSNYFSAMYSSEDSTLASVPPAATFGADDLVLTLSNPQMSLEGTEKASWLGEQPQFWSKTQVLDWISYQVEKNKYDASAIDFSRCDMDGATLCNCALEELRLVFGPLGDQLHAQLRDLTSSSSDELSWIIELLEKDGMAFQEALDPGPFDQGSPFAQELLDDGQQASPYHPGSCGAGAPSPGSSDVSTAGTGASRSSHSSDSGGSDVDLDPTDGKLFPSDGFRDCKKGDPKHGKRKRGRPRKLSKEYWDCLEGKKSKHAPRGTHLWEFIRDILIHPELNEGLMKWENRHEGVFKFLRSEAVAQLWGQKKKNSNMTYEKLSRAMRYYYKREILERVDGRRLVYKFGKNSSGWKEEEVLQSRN
The following applies: protein: recombinant; tags: N-terminal GST; dsDNA, one strand shown. The procedure, abridged: as §1

For another test, the target named is CRX (Homo sapiens, UniProt O43186 1-299). The following applies: protein: recombinant; tags: N-terminal GST; dsDNA, one strand shown. The procedure, abridged: as §1
A further test has as its target ETV1 (Homo sapiens, UniProt P50549 1-477). The following applies: protein: recombinant; tags: N-terminal GST; dsDNA, one strand shown. The essentials: as §1
The next test concerns the target T6, ERF (Homo sapiens, UniProt P50548 1-548).
T6 sequence: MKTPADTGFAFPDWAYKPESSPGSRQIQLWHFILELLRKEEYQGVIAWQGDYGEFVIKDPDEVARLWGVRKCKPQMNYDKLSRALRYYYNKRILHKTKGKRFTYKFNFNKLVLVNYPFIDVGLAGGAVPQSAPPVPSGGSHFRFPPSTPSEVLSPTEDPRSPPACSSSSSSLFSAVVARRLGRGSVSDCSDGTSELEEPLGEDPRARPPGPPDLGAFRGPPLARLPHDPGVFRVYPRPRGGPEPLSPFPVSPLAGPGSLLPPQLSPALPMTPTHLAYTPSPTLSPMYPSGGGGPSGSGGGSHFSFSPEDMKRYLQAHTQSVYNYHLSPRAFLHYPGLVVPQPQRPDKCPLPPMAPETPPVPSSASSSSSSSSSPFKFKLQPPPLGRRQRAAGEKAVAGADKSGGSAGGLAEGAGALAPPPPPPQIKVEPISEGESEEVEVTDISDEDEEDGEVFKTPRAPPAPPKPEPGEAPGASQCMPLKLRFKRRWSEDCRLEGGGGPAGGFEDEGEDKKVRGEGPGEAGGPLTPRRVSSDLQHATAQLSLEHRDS
The following applies: protein: recombinant; tags: N-terminal GST; dsDNA, one strand shown. The essentials: as §1

In the next test the target is T7, ETV3L (Homo sapiens, UniProt Q6ZN32 1-361).
T7 sequence: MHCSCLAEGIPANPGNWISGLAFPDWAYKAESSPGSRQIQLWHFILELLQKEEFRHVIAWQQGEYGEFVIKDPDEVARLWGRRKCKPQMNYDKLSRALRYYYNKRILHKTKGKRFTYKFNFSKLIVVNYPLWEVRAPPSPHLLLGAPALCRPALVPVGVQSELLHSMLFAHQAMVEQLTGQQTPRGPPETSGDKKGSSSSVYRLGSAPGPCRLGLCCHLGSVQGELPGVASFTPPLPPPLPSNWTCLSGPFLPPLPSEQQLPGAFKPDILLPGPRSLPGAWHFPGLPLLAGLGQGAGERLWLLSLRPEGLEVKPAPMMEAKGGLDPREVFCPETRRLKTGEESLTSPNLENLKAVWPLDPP
The following applies: protein: recombinant; tags: N-terminal GST; dsDNA, one strand shown. The procedure, abridged:
as §1

In the next test the target is T8, ETS2 (Homo sapiens, UniProt P15036 1-469).
T8 sequence: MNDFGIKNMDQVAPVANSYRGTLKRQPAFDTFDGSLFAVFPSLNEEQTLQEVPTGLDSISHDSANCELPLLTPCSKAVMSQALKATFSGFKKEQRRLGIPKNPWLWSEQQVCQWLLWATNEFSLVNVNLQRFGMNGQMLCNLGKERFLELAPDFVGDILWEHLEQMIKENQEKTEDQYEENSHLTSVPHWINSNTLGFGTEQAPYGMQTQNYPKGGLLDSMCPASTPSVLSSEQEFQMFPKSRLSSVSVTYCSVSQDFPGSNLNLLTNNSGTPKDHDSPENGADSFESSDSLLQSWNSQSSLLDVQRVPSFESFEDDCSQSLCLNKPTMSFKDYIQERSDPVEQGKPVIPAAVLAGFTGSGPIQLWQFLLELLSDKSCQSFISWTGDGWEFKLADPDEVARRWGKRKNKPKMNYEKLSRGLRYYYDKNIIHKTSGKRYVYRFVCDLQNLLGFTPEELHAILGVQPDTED
The following applies: protein: recombinant; tags: N-terminal GST; dsDNA, one strand shown. The essentials:
as §1

Another test deals with T9, SPDEF (Homo sapiens, UniProt O95238 1-335).
T9 sequence: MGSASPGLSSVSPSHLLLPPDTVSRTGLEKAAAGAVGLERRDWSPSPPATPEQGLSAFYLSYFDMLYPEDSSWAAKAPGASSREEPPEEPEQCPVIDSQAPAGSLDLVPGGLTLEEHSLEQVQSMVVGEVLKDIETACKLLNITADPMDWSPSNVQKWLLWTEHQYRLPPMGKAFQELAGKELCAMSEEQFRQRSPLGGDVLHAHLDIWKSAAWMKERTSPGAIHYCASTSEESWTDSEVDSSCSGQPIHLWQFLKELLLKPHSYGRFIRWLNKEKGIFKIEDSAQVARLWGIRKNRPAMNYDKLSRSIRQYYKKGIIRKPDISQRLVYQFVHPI
The following applies: protein: recombinant; tags: N-terminal GST; dsDNA, one strand shown. The essentials:
as §1

The next test has as its target T10, ETV7 (Homo sapiens, UniProt Q9Y603 1-341).
T10 sequence: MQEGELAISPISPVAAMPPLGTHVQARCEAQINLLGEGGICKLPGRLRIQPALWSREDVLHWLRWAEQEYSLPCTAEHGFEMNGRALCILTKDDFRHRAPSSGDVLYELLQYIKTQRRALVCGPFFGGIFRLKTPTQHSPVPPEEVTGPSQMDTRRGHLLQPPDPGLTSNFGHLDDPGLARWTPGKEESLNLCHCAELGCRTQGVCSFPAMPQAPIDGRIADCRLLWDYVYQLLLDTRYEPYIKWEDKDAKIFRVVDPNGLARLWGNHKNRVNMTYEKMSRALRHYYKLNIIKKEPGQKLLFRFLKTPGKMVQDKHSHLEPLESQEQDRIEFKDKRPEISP
The following applies: protein: recombinant; tags: N-terminal GST; dsDNA, one strand shown. The procedure, abridged: as §1

Another test addresses T11, ELF5 (Homo sapiens, UniProt Q9UKW6-2 1-255).
T11 sequence: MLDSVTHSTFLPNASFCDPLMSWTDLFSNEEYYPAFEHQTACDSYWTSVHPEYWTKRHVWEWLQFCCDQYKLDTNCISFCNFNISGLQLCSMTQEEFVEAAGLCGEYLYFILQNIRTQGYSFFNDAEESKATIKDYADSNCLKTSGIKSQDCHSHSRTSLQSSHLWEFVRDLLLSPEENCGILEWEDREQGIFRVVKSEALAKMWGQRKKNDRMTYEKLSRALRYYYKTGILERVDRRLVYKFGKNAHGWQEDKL
The following applies: protein: recombinant; tags: N-terminal GST; dsDNA, one strand shown. The essentials:
as §1

For another test, the target named is T12, ETV3 (Homo sapiens, UniProt P41162-2 1-143).
T12 sequence: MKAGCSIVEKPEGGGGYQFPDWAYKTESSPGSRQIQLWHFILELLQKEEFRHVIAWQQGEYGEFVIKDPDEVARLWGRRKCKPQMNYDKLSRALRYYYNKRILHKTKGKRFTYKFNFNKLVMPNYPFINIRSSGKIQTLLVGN
The following applies: protein: recombinant; tags: N-terminal GST; dsDNA, one strand shown. The procedure, abridged: as §1

The target of a further test is ETV6 (Homo sapiens, UniProt P41212 1-452). The following applies: protein: recombinant; tags: N-terminal GST; dsDNA, one strand shown. The procedure, abridged: as §1
Chain of ETV6 (P41212 whole entry): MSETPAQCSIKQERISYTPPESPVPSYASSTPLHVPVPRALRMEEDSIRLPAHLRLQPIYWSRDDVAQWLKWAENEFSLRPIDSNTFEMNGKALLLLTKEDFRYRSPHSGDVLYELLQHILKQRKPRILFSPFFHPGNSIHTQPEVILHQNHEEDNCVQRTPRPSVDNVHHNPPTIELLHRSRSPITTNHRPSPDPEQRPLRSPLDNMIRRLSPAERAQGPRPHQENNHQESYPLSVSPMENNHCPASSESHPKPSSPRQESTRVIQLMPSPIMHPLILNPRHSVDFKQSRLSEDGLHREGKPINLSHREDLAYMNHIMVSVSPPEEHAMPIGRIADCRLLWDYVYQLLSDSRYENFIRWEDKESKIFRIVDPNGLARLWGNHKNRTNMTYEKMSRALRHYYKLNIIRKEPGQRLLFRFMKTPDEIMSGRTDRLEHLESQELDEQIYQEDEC

Chain of ETV5 (P41161 whole entry): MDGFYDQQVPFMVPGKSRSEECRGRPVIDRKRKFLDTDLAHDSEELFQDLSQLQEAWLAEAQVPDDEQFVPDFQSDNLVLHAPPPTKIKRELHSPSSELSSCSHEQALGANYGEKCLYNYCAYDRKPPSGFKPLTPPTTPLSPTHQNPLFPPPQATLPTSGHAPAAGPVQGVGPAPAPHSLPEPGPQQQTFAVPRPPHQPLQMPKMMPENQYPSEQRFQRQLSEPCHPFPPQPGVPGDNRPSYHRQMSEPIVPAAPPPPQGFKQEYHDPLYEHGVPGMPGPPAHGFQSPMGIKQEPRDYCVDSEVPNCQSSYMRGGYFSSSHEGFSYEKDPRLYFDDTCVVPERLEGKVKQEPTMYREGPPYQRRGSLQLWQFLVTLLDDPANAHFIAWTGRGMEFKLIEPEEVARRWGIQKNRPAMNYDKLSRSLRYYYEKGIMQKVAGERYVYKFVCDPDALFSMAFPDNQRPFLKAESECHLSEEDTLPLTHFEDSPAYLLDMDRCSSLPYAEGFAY
Chain of ETV1 (P50549 whole entry): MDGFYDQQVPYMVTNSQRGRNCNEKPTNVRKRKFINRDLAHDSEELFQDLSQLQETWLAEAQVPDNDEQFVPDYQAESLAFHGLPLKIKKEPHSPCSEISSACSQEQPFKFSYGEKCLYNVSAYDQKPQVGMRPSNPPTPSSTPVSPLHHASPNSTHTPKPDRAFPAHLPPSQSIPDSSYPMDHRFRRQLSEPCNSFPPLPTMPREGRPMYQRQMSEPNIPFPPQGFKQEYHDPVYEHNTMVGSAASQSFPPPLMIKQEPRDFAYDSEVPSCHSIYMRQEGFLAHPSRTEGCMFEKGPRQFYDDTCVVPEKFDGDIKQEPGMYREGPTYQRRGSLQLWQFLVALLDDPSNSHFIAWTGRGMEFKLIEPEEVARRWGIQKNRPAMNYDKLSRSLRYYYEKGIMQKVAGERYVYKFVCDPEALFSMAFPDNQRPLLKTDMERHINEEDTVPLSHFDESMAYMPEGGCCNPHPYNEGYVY
Chain of HSF1 (Q00613 whole entry): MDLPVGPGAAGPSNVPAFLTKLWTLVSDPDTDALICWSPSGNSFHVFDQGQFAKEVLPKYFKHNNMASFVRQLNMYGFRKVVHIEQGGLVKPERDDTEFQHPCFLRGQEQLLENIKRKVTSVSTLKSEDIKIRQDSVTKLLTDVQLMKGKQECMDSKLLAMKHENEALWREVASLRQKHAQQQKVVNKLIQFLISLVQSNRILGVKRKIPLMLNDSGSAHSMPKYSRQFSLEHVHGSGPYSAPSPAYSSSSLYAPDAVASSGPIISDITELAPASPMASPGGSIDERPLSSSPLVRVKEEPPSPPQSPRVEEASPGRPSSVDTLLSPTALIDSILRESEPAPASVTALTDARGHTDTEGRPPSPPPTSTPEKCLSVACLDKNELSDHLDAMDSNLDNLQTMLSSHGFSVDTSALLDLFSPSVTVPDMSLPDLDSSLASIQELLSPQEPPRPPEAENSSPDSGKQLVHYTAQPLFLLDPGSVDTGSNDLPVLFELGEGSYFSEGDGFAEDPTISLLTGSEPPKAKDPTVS
Chain of ELF4 (Q99607 whole entry): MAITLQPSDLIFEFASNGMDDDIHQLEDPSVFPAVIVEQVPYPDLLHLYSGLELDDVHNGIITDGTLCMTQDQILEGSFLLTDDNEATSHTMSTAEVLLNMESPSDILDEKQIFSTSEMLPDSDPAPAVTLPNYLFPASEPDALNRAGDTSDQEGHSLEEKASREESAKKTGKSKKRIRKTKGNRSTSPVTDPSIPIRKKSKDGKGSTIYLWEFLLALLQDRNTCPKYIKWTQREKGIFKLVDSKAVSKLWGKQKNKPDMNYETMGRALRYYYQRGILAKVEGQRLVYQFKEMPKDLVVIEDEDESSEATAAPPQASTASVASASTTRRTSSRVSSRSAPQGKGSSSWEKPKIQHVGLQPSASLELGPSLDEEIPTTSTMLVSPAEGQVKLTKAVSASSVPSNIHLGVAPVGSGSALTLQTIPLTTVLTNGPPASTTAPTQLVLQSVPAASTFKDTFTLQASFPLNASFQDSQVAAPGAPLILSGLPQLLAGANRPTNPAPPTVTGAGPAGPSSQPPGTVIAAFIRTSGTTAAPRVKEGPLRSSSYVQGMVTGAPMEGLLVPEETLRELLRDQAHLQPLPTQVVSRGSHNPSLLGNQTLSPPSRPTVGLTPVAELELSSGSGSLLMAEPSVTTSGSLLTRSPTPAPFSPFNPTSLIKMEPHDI
Chain of CRX (O43186 whole entry): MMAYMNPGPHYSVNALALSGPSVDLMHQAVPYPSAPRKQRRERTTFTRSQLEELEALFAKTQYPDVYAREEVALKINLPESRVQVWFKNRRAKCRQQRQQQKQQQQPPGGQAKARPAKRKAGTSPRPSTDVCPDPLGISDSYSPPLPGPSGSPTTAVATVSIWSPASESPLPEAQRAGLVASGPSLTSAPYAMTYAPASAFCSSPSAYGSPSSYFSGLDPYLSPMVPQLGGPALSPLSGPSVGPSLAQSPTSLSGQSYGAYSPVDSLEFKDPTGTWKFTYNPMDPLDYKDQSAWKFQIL

Take ATGGAT: the binding signal in the test with FEV was 1.04 fold enrichment (6-mer frequency, TF over GST control); with ETV5, 1.07 fold enrichment (6-mer frequency, TF over GST control); in the test with HSF1, 1.26 fold enrichment (6-mer frequency, TF over GST control); in the test with SPIC it was 1.21 fold enrichment (6-mer frequency, TF over GST control); with ELF4, 1.11 fold enrichment (6-mer frequency, TF over GST control); with ELK4, 1.14 fold enrichment (6-mer frequency, TF over GST control). Moreover, the binding signal is 1.06 fold enrichment (6-mer frequency, TF over GST control) with ETV2; 1.09 fold enrichment (6-mer frequency, TF over GST control) with ELF3; 1.6 fold enrichment (6-mer frequency, TF over GST control) with CRX; 1.06 fold enrichment (6-mer frequency, TF over GST control) with ETV1; 1.09 fold enrichment (6-mer frequency, TF over GST control) with ERF; 1.16 fold enrichment (6-mer frequency, TF over GST control) with ETV3L. The binding signal is 1.09 fold enrichment (6-mer frequency, TF over GST control) with ETS2; 1.01 fold enrichment (6-mer frequency, TF over GST control) in the test with SPDEF; 1.16 fold enrichment (6-mer frequency, TF over GST control) with ETV7; 1.06 fold enrichment (6-mer frequency, TF over GST control) with ELF5; 1.11 fold enrichment (6-mer frequency, TF over GST control) with ETV3; 1.09 fold enrichment (6-mer frequency, TF over GST control) in the test with ETV6.
